High-throughput results: PubChem BioAssay, Corson Lab, School of Medicine, Indiana University
FECH block: blocks human mitochondrial ferrochelatase activity; purified FECH, Ni-mesoporphyrin absorbance 550 nm; P22830; calls only at 10 µM (by protocol); hit rate 3.3% among 20,000;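 active = enzyme reaction rate more than 3 SD below the solvent-only control wells on the same plate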;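 note: lower slope than DMSO wells means FECH inhibition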
Target sequence (P22830 whole entry, looked up): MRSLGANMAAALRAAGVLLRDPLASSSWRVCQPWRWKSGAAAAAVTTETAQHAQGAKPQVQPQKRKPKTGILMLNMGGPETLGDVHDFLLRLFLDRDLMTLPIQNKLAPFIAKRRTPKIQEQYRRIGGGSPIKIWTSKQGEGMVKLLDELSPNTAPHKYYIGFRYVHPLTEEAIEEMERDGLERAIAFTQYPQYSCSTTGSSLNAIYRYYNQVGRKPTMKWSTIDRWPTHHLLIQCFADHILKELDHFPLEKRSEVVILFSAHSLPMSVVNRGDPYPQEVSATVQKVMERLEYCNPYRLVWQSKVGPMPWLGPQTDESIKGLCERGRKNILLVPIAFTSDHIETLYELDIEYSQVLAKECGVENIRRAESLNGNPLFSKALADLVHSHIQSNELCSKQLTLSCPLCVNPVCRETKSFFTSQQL
* marks the source's active call; other numbers are inactive results; i = inactive; + = active, no number. This is one part of a sample in which hits are shown more often than they occur.

SMILES	FECH block
O=C(O)c1ccnc(-c2ccnc(-c3ccco3)n2)c1	i
CCc1nc2nc(C)c(NC(=O)Nc3ccc(C)c(Cl)c3)c(=O)n2[nH]1	i
Cc1ccc(NS(=O)(=O)c2cc(N3C(=O)CCS3(=O)=O)ccc2C)cc1	i
CC(C)N1CCC(C(=O)NCCNS(=O)(=O)c2ccc(Cl)cc2)C1 (stereo not given)	i
CCCc1cc(Sc2ccc(NC(=O)c3cccc(C)c3)cc2)n2ncnc2n1	i
CCC(CC)C(=O)NCc1nc2cccnc2n1CCOC	i
Cc1cc(NC(=O)c2ccccc2C(F)(F)F)n(-c2ncnc3c2cnn3-c2ccc(F)cc2)n1	i
c1ccc2c(CN3CCCCC3CCn3ccnc3)ccnc2c1 (stereo not given)	+
COCCNC(=O)C1=C(C)C(=O)OC12CCN(S(C)(=O)=O)CC2	i
CN(Cc1ncc[nH]1)C(=O)COc1ccc(F)cc1	i
CC(=O)c1ccc(S(=O)(=O)NCc2nc3cccnc3n2C)cc1	i
O=C(NC[C@@H]1CCNC[C@H]1O)C1(c2ccc(Cl)cc2)CCCCC1	i
CC(C)C1CCN(Cc2cn(C3CCN(C(=O)NC(C)(C)C)CC3)nn2)CC1	i
CN(Cc1ccc2nonc2c1)Cc1cc(-c2ccncc2)no1	i
Cc1ccn2c(=O)cc(COc3cccc(NC(=O)C(C)(C)C)c3)nc2c1	i
CCN1C(SCC(=O)Nc2ccccc2C)=NS(=O)(=O)c2ccccc21	+
Cn1cnc(S(=O)(=O)Nc2ccc(S(N)(=O)=O)cc2)c1	i
C[C@@H]1CN(C(=O)c2nc3sccn3c2-c2nc3ccc(F)cc3[nH]2)C[C@H](C)O1	i
COc1ccc(NC(=O)CSc2ncnc3nc(N(C)C)sc23)cc1Cl	i
Cc1cccc(N2CCN(c3ncc(NS(=O)(=O)c4ccccc4C)cc3C(=O)O)CC2C)c1 (stereo not given)	i
O=C(CCc1ccccc1)Nc1nc2n(n1)C(c1c(F)cccc1Cl)C=C(c1ccccc1)N2 (stereo not given)	+
O=S(=O)(NCCc1csc(-c2ccncc2)n1)NCc1ccccc1	+
CCCC(=O)Nc1ccc(Nc2nc(C)cc(Nc3ccccc3)n2)cc1	i
O=C(CN1CCCN(Cc2ccccc2Cl)S1(=O)=O)Nc1ccc(F)c(Cl)c1	+
COc1ccc(Nc2nc(NCCO)nc3c2cnn3-c2ccccc2)cc1	i
SMILES	FECH block
CC(C)c1cc(C2CCN(C(=O)c3n[nH]c(=O)c4ccccc34)CC2)[nH]n1	i
Cc1nn(-c2ccc(F)cc2)c(C)c1C(=O)NC[C@@H]1CCNC[C@H]1O	i
CCc1ccc(CN2C(=O)c3cc(C(C)(C)C)nn3CC2(C)C(=O)NCCC(C)C)cc1 (stereo not given)	i
CCCNC(=O)N1CCC(n2cnc3cccnc32)CC1	i
CC(=O)Nc1ccc(-c2c(-c3ccccc3)ncn2CC2CCCO2)cc1 (stereo not given)	i
Fc1ccc(CCC2CCCN(CCCn3cnnn3)C2)c(F)c1 (stereo not given)	+
CCCc1c(C)nc2ncnn2c1Sc1ccc(NS(=O)(=O)c2ccc(OC)c(OC)c2)cc1	i
OCc1ccnc(-c2cc(NCc3cccnc3)nc3[nH]ccc23)c1	i
Cc1ccc(N(Cc2nc3nc(C)cc(C)n3n2)S(=O)(=O)c2ccc(Cl)cc2)cc1	+
COCCn1c(CCCC(=O)NCc2cccnc2)nc2cccnc21	i
Cc1ccc(OCC(=O)Nc2cccc(OCc3cc(=O)n4cc(Cl)ccc4n3)c2)cc1C	i
CN(Cc1ccc(C#CCO)s1)C1Cc2ccccc2C1	i
NS(=O)(=O)c1ccc(CCN[C@H]2CS(=O)(=O)C[C@@H]2S(=O)(=O)c2ccc(Cl)cc2)cc1	i
Cc1cccc(Cn2c(CNS(=O)(=O)c3ccccc3)nc3cccnc32)c1	+
Cc1cc(C)n(CCNC(=O)c2cccc3ccnn23)c(=O)n1	i
CN(Cc1ccccc1)S(=O)(=O)c1ccc2c(c1)CCN2C(=O)CCC(=O)N1CCCCCC1	i
Cc1cccc(NC(=O)CSCc2nc(-c3ccccc3)no2)c1C	i
CC(C)c1ccc2c(c1)-c1ccccc1S(=O)(=O)N2CC(=O)NCCCN1CCOCC1	i
Cc1cccc(OCCN2CCCN(C(=O)c3ccco3)CC2)c1C	i
Cc1ccc(-c2cc(N3CCN(S(=O)(=O)c4ccc(F)cc4)CC3)ncn2)cc1	i
CCOc1ccc(CCNC(=O)c2ccc(CN3C(=O)CCn4nccc43)cc2)cc1	i
COc1ccc(Cl)cc1S(=O)(=O)NCCn1c(-c2ccc(C)cc2)nc2cccnc21	+
CCCc1cc(Sc2ccc(NC(=O)c3ccc(OC)c(OC)c3)cc2)n2ncnc2n1	i
COc1ccc(Oc2ccc(C(=O)NCCc3cnc[nH]3)cc2)cc1	+
CCCC1C=CCN1c1ncnc2sc3c(c12)CCNC3 (stereo not given)	+
SMILES	FECH block
CSc1ccccc1C(=O)Nc1cc(C)nn1-c1ncnc2c1cnn2-c1ccc(Cl)cc1	i
COc1ccccc1CNC(=O)c1[nH]cnc1C(=O)NC1CCc2ccccc21 (stereo not given)	+
CCOC(=O)c1c(NC(=O)c2cccs2)sc2c1CCN(C(C)C)C2	i
Cc1cccc(OCC(=O)Nc2cccc(OCc3cc(=O)n4ccc(C)cc4n3)c2)c1	i
CCOC(=O)c1cccnc1N1Cc2cnc(CC(C)C)nc2C1	i
CC1c2cccn2CCN1C(=O)c1ccc(C#CC(C)(C)O)o1 (stereo not given)	i
Cc1ccc(C2=CC(c3ccc(F)cc3)n3nc(NS(=O)(=O)c4ccc(C)cc4)nc3N2)cc1 (stereo not given)	i
COc1ccc(CNS(=O)(=O)c2ccc(C(=O)N(C)C)s2)cc1	i
C=CCn1c(=O)c2cnc(C)nc2n(C)c1=O	i
Cc1noc(C)c1CN(C)C(=O)c1cc(COc2ccccc2F)[nH]n1	i
CC(C)(C)c1ccc(-c2nc3nc(CNc4ccccc4F)cc(=O)n3[nH]2)cc1	+
COc1ccccc1CNC(=O)c1[nH]cnc1C(=O)NCc1ccc(C)o1	+
CCN1CCC(C(=O)NCc2cccnc2N(C)C2CCCCC2)C1 (stereo not given)	i
CCN(CC)S(=O)(=O)N1CCC(C(=O)Nc2cccc(CCc3nc4ccccc4n3C)c2)CC1	+
Clc1nc(-c2ccccc2CN2CCOCC2)ns1	i
CCOc1ccccc1C(=O)Nc1ccccc1Sc1c(CC)c(C)nc2ncnn12	i
Cc1cc(C(=O)N2CCC3(CC2)C(=O)NCCN3C)n[nH]1	i
COc1ccc(Cn2c(CNS(=O)(=O)c3ccccc3)nc3cccnc32)cc1	+
COc1cc(C(=O)N(C)CCN2CCC(C)CC2)ccc1F	i
Cc1cccn2c(CC(=O)NCCc3csc(-c4ccncc4)n3)cnc12	i
NS(=O)(=O)c1ccc(CN2Cc3ncccc3C2=O)cc1	i
CN(Cc1cc2cc(F)ccc2[nH]1)Cc1cn[nH]c1C(=O)O	i
Cc1c(CN(C)Cc2cc(=O)c3ccccc3[nH]2)cnn1C	i
COc1ccccc1N(Cc1nc2nc(C)cc(C)n2n1)C(=O)C1CCCCC1	i
Cc1ccc(N2CC(C(=O)N3CCN(c4ccc(-c5noc(C)n5)cc4)CC3)CC2=O)cc1 (stereo not given)	i
Cc1ccc(NC(=O)CNCCNc2ncccc2C)c(C)c1	+
C=CCN(CC#Cc1ccccc1)C(=O)c1cnccc1C	i
COCc1nnc(C(=O)N2CCC(O)(CN3CCCC3)CC2)o1	i
